Results filed as inconclusive are left out. Entries that show only a call come without a potency. The source made the active and inactive calls. Unless noted, calls come from the whole dose curve; as a rule, active = well fitted curve in the direction sought with a large enough effect; inconclusive = small, poorly fitted or top-dose-only effect, or another doubt; inactive = no such curve, though single readings can be large; an effect the other way counts as inactive or inconclusive.
Assays:
[1] = test system: Zika virus NS2B-NS3 protease; assay: Primary screen GU AMC qHTS for Zika virus inhibitors (AID 1347154); note: nearly all actives have a fitted effect of over 70% in size
In short: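 Fluorogenic AMC-substrate cleavage by noncovalent NS2B-NS3 protease complex (25 nM, pH 8.0 Tris buffer with Tween 20) followed for 15 minutes at room temperature (~20% conversion). Percent inhibition from ex340/em450 signal change, fitted by 4-parameter Hill equation.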

[2] = qHTS to identify inhibitors of the type 1 interferon - major histocompatibility complex class I in skeletal muscle: primary screen against the NCATS Mechanism Interrogation Plate v5.0 (MIPE) Libary (AID 1347411); note: nearly all actives have a fitted effect of over 65% in size
In short: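 HLA-B HiBit myoblasts, dexamethasone-free medium + 4 ng/ml IFN-b, 24 h compound, 11-pt 1:3 from 46 uM final. Readout: Nano-Glo HiBiT lytic luminescence after 10 min lysis, RT.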

[3] = Primary qHTS for small molecule stabilizers of the endoplasmic reticulum resident proteome: Secreted ER Calcium Modulated Protein (SERCaMP) assay (AID 1508630)
In short: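 The SH-SY5Y reporter protocol was run at 3 concentrations up to 38.3 uM (primary) or 11 concentrations (follow-up): 16 h compound, 100 nM thapsigargin for 4 h, then extracellular luciferase luminescence.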

[4] = Primary qHTS for inhibitors of nuclear receptor binding SET domain protein 2 (NSD2) in an isogenic RCH-ACV NSD2 p.E1099K mutant (9B) (AID 1645876); note: potency is the fitted concentration of half-maximal effect; nearly all actives have a fitted effect of over 70% in size
[5] = Primary qHTS for inhibitors of nuclear receptor binding SET domain protein 2 (NSD2) in an RCH-ACV wild type WT cells (2C) (AID 1645877); note: potency is the fitted concentration of half-maximal effect; nearly all actives have a fitted effect of over 70% in size
[6] = target: Glutathione peroxidase 1 (Homo sapiens) (UniProt P07203); assay: Primary qHTS Assay for Inhibitors of Recombinant Selenoprotein Glutathione Peroxidase 1 (GPX1) (AID 1845191); note: nearly all actives have a fitted effect of over 65% in size
Glutathione peroxidase 1 (Homo sapiens), sequence (P07203 whole entry, looked up): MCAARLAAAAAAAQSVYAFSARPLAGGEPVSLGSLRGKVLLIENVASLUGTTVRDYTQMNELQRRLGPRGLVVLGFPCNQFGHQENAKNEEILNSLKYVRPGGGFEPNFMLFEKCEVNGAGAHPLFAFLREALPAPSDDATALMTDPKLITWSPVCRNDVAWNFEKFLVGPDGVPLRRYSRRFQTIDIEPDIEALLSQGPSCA
In short: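 NADPH consumption tracked by fluorescence at 340/450 nm between t=0 and t=15 min, room temperature. Final mix: 10 nM GPX1, 100 nM glutathione reductase, 1 mM GSH, 0.5 mM NADPH, 0.5 mM cumene hydroperoxide, 0.01% BSA; 30 min compound–enzyme preincubation.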

[7] = target: Phospholipid hydroperoxide glutathione peroxidase GPX4 (Homo sapiens) (UniProt P36969); assay: Primary qHTS Assay for Inhibitors of Recombinant Selenoprotein Glutathione Peroxidase 4 (GPX4) (AID 1845192); conditions: outcome: dose series up to 50 µM unless noted; note: series mostly up to about 50 µM; nearly all actives have a fitted effect of over 65% in size
Phospholipid hydroperoxide glutathione peroxidase GPX4 (Homo sapiens), sequence (P36969 whole entry, looked up): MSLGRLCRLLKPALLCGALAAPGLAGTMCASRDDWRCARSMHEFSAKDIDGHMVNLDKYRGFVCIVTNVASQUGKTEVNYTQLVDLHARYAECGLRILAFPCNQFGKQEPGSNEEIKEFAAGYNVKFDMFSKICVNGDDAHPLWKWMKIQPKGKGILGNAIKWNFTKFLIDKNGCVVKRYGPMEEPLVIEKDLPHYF
In short: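 NADPH consumption followed by fluorescence at 340/450 nm, t=0 and after 15 min at room temperature. Reaction started with cumene hydroperoxide (0.5 mM final) after 30 min compound–GPX4 preincubation; final 200 nM GPX4, 100 nM GR, 1 mM GSH, 0.5 mM NADPH.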

[8] = qHTS drug screen for cell cycle checkpoint inhibitors in PARPi-resistant BRCA-mutant ovarian cancer cell lines. (AID 1963452; calls by dose curve); conditions: PEO1/OlaR viability, CellTiter-Glo luminescence, 96 h, stronger effect = lower value
In short: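 PEO1, PEO4 and PEO1/OlaR ovarian cancer cells, 600 per well, exposed 96 h at 37C to a dilution series. Viability read by CellTiter-Glo luminescence, normalized to DMSO and empty wells; activity summarized as Z-AUC.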

COc1ccc2c(c1)CC[C@@H]1[C@@H]2CC[C@]2(C)[C@@H](NCCCCCCN3C(=O)C=CC3=O)CC[C@@H]12
Potency [1]: inactive
Potency [2]: inactive
Potency [3]: inactive
Potency [4]: 13.2 µM (active)
Potency [5]: 5.25 µM (active)
Potency [6]: inactive
Potency [7]: inactive
Z-AUC [8]: 0.11 (inactive)
Z-AUC ([8]; measured here: PEO1 parental Z-AUC): 0.00217
Z-AUC ([8]; measured here: PEO4 Z-AUC): 0.205

— PubChem BioAssay (NCATS)
